# Data published in PubChem BioAssay.
# Values joined by “and” are separate entries in the source; they are usually repeats but may differ in a detail not shown here. Identical values can stand only once. A structure can be active in one record and inactive in another. Active and inactive are the calls of the source.
# Columns and labels:
# [1] = system: PRMT1 (protein arginine N-methyltransferase 1); test: small molecules binding arginine methyltransferase PRMT1 – biochemical, small-molecule microarray, 635 nm fluorescence, primary screen (AID 1088); conditions: higher = more signal;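 note: binding of Prmt1 protein to compounds spotted on small-molecule microarray slides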
# [2] = growth effects on S. cerevisiae YJM789 – YJM789 clinical isolate, OD600, 24 h, basal, primary screen (AID 1089); conditions: higher = more signal, called active from +8 up or from −8 down;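 note: growth of clinical yeast isolate S. cerevisiae YJM 789 seeded 1000 cells per well; test concentration not given here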
# [3] = S. pombe growth modifiers, basal conditions – strain 972, OD600, 24 h, no modulator, primary screen (AID 1090);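 note: basal condition with compound alone and no growth modifier present; test concentration not given here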; conditions: S. pombe 972 growth, higher = more signal, called active from +8 up or from −8 down
# [4] = budding yeast growth modifiers under rapamycin – strain BY4716, OD600, 96 h, primary screen (AID 1091); note: test concentration not given here; conditions: S. cerevisiae BY4716 + rapamycin, higher = more signal, called active from +8 up or from −8 down
# [5] = biological target: Torsin-1A-interacting protein 2 (Homo sapiens) (UniProt Q8NFQ8); test: small molecules binding lysate-expressed LULL1 – cell lysate, human LULL1 lysate, 635/667 nm fluorescence, primary screen (AID 1092); conditions: small-molecule microarray, hLULL1 lysate binding, 635 nm fluorescence; higher = more signal;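 note: probe is lysate of COS7 cells overexpressing human LULL1; score merges per-feature 667 nm fluorescence with signal-to-noise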
# Chain of Torsin-1A-interacting protein 2 (Homo sapiens) (Q8NFQ8 whole entry, looked up): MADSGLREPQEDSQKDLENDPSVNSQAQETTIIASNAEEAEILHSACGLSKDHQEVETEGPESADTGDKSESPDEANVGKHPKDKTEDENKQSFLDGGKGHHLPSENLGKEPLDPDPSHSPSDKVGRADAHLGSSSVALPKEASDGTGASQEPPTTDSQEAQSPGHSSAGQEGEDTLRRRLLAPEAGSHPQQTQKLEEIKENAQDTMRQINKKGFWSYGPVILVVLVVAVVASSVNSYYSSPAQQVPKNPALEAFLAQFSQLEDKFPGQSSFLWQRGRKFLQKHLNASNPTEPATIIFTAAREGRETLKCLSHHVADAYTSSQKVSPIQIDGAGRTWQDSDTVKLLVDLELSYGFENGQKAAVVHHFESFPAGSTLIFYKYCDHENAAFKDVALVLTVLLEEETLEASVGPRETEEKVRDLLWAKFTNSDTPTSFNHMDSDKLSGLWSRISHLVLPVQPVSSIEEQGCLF
# [6] = optical density change of DRC41 E. coli – strain DRC41, OD650, 24 h, E. coli filamentation project, primary screen (AID 1093);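 note: MC1000 strain lacking acrAB efflux and sulA so SOS filamentation is blocked; test concentration not given here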; conditions: E. coli DRC41 growth, higher = more signal, called active from +8 up or from −8 down
# [7] = probe aLefty2 binding to arrayed compounds – biochemical, biotinylated probe, 635/667 nm fluorescence, primary screen (AID 1094); conditions: small-molecule microarray, higher = more signal;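 note: score merges spot fluorescence near 667 nm with spot signal-to-noise ratio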
# [8] = system: Noggin (protein binding on small-molecule microarray); test: small molecules binding Noggin protein – biochemical, 635/667 nm fluorescence, primary screen (AID 1095); conditions: 635 nm fluorescence, higher = more signal;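 note: score merges 667 nm feature fluorescence with signal to noise over triplicate slides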
# [9] = biological target: Neurogenic locus notch homolog protein 3 (Homo sapiens) (UniProt Q9UM47); test: small molecules binding NOTCH3 protein – biochemical, 635/667 nm fluorescence, primary screen (AID 1096); conditions: small-molecule microarray, 635 nm fluorescence, higher = more signal
# Chain of Neurogenic locus notch homolog protein 3 (Homo sapiens) (Q9UM47 whole entry, looked up): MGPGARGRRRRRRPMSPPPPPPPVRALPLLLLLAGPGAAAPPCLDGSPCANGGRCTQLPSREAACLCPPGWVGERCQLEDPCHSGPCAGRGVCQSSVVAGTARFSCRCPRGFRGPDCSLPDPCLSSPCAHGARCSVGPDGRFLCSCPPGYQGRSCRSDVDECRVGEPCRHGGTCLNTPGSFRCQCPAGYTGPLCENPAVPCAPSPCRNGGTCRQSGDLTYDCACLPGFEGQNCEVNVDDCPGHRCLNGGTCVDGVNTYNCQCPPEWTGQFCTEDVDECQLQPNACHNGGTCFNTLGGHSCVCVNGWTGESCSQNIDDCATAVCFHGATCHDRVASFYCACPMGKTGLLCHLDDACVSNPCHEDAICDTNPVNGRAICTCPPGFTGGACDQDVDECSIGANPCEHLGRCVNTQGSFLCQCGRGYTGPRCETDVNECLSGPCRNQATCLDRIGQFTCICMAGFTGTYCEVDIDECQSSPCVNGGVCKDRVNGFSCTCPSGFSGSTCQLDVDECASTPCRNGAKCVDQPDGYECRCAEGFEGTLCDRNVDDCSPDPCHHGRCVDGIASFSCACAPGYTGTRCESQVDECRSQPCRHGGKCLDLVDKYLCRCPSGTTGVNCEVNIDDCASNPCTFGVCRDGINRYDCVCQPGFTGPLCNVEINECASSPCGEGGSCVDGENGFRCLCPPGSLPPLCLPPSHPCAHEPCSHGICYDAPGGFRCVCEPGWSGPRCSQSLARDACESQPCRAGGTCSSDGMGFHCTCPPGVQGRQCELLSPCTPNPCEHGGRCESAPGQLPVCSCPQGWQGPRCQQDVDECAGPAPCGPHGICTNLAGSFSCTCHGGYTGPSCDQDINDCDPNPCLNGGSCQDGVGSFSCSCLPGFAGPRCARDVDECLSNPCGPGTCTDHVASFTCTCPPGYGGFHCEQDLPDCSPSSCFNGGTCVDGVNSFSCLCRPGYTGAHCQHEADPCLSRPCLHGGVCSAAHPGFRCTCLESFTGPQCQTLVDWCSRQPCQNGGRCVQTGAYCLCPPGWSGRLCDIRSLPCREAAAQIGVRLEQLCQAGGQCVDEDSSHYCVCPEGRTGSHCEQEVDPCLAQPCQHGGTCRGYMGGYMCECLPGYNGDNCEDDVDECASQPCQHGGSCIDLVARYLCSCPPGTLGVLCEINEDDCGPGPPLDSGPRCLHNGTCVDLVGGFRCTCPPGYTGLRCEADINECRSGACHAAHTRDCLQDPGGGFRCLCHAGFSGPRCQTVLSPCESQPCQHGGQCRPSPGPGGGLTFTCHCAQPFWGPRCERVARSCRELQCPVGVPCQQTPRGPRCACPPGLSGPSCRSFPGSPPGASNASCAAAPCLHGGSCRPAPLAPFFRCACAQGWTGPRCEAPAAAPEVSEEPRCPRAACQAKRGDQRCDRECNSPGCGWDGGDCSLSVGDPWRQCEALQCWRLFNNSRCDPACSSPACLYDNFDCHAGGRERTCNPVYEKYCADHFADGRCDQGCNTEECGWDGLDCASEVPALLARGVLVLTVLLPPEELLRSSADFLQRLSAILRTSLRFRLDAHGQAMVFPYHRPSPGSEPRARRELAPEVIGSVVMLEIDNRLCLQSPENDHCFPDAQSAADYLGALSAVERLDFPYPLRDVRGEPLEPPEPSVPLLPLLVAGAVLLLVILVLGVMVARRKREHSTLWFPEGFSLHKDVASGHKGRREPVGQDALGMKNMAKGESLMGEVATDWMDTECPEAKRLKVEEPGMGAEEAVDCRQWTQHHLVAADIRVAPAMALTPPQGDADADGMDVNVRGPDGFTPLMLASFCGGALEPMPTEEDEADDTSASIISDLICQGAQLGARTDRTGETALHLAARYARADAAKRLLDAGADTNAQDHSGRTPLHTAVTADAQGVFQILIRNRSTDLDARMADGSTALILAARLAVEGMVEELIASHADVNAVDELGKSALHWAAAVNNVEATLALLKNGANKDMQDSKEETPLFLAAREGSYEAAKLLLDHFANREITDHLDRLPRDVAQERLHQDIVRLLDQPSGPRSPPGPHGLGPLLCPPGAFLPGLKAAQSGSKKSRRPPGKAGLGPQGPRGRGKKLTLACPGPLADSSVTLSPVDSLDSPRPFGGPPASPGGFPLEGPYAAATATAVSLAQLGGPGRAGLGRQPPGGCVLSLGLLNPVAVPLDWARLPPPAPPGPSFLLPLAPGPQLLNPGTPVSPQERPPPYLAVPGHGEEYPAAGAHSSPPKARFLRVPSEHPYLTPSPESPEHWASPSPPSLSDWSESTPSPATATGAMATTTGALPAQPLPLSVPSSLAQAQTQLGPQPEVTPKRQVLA
# [10] = probe aEGFR binding to arrayed compounds – biochemical, biotinylated probe, 635/667 nm fluorescence, primary screen (AID 1097); conditions: small-molecule microarray, higher = more signal;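 note: probe is a biotinylated anti-EGFR antibody binding compounds printed on slides; score combines fluorescence near 667 nm and signal to noise of each spot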
# [11] = system: Plasmodium falciparum Sir2 (PF13_0152, Sir2A); test: Plasmodium falciparum Sir2A binding compounds – biochemical, small-molecule microarray, 635 nm fluorescence, primary screen (AID 1098); conditions: fluorescence 635 nm, higher = more signal;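 note: score merges spot fluorescence intensity with its signal-to-noise ratio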
# [12] = probe aDKK1 binding to arrayed compounds – biochemical, biotinylated probe, 635/667 nm fluorescence, primary screen (AID 1099); conditions: small-molecule microarray, higher = more signal;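 note: score merges 667nm spot fluorescence with signal to noise across triplicate slides; reference of the scale not given here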
# [13] = probe aCHRDL2 binding to arrayed compounds – biochemical, biotinylated probe, 635/667 nm fluorescence, primary screen (AID 1100); conditions: small-molecule microarray, higher = more signal
# [14] = change in splice reporter luminescence, either direction, cell-based, HEK293, spliceosome inhibition project, primary screen (AID 1101); conditions: HEK293 splicing luciferase reporter, 24 h, higher = more signal, called active from +8 up or from −8 down;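 note: HEK293 cells carrying a splicing-competent luciferase reporter gene; test concentration not given here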
# [15] = biological target: Fibroblast growth factor 10 (Homo sapiens) (UniProt O15520); test: compounds binding fibroblast growth factor 10 – biochemical, small-molecule microarray, 635 nm fluorescence, primary screen (AID 1102); conditions: FGF10 binding, fluorescence 635 nm, higher = more signal
# Chain of Fibroblast growth factor 10 (Homo sapiens) (O15520 whole entry, looked up): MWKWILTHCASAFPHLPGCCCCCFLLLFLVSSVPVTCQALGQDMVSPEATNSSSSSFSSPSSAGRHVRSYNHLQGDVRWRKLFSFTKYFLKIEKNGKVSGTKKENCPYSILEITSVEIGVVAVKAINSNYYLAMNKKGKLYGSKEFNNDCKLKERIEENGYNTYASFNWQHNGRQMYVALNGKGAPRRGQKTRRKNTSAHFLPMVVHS
# [16] = system: glycogen synthase kinase-3 (GSK3A per assay name; protocol says GSK3B); test: compounds binding glycogen synthase kinase-3 – biochemical, small-molecule microarray, 635 nm fluorescence, GSK3A, primary screen (AID 1103); conditions: fluorescence 635 nm, higher = more signal; note: the record names both GSK3A and GSK3B
# [17] = biological target: Epidermal growth factor receptor (Homo sapiens) (UniProt P00533); test: compounds binding epidermal growth factor receptor – biochemical, small-molecule microarray, 635 nm fluorescence, primary screen (AID 1104); conditions: EGFR binding, higher = more signal;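 note: score merges 667 nm emission intensity with spot signal to noise over triplicate slides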
# Chain of Epidermal growth factor receptor (Homo sapiens) (P00533 whole entry, looked up): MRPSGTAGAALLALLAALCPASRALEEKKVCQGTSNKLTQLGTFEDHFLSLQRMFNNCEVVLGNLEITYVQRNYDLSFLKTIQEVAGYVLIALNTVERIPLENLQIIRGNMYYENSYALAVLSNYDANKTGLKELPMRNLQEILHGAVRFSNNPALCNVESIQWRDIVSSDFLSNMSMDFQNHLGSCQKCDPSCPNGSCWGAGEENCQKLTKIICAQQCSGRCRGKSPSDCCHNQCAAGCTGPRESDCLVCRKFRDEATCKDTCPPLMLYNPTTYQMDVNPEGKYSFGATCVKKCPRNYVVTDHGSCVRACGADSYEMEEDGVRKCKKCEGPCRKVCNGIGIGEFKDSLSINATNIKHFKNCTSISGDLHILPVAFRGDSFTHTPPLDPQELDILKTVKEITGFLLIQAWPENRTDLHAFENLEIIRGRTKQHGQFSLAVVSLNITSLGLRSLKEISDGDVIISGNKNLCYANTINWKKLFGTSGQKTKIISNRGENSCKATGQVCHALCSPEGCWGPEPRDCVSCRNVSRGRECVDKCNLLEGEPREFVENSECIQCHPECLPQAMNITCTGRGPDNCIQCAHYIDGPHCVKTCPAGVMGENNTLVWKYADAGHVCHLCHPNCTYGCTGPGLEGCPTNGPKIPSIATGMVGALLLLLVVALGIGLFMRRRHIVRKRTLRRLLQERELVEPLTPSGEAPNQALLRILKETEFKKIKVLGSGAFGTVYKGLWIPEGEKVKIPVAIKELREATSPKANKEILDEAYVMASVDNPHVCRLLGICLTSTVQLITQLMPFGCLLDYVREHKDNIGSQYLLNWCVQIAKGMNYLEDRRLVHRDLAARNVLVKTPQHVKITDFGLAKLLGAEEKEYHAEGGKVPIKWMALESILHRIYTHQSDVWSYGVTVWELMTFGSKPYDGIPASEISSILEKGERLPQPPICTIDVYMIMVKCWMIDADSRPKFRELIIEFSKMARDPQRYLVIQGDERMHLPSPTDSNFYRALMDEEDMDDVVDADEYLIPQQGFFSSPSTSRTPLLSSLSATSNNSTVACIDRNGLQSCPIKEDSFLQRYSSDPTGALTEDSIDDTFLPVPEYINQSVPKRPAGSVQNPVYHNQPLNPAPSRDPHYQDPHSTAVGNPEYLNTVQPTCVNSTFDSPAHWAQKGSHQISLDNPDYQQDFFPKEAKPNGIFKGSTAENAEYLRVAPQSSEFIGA
# [18] = biological target: Follistatin-related protein 3 (Homo sapiens) (UniProt O95633); test: compounds binding follistatin-related protein 3 – biochemical, small-molecule microarray, 635 nm fluorescence, primary screen (AID 1105); conditions: FSTL3 binding, higher = more signal;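 note: score merges emission near 667 nm and signal to noise per printed spot across three slides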
# Chain of Follistatin-related protein 3 (Homo sapiens) (O95633 whole entry, looked up): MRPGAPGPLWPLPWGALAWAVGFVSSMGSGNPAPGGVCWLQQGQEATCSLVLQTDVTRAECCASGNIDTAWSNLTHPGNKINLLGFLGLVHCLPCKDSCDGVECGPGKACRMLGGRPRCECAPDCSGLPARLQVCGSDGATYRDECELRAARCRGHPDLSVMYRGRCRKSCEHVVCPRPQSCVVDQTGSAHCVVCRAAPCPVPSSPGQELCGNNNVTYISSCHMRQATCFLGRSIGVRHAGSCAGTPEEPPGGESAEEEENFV
# [19] = biological target: Dickkopf-related protein 1 (Homo sapiens) (UniProt O94907); test: small molecules binding DKK1 protein – biochemical, small-molecule microarray, 635 nm fluorescence scan, primary screen (AID 1106); conditions: higher = more signal;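 note: score merges emission near 667 nm with signal to noise over three replicate slides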
# Chain of Dickkopf-related protein 1 (Homo sapiens) (O94907 whole entry, looked up): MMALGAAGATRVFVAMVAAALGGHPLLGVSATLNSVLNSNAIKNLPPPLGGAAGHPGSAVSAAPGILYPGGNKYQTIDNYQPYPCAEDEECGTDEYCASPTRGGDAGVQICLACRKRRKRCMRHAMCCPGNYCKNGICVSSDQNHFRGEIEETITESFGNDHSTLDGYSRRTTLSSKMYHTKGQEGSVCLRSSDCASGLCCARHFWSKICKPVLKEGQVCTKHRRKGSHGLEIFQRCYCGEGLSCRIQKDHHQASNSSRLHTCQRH
# [20] = system: Inhibin beta A chain (activin A); test: small molecules binding activin A – biochemical, small-molecule microarray, 635 nm fluorescence scan, primary screen (AID 1107); conditions: INHBA, higher = more signal;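 note: mouse activin A protein probed at 4.33 µg/mL on printed slides; score merges bound-protein fluorescence near 667 nm with spot signal-to-noise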
Compound,composite z-score [1],z-score [2],z-score [3],z-score [4],composite z-score [5],z-score [6],composite z-score [7],composite z-score [8],composite z-score [9],composite z-score [10],composite z-score [11],composite z-score [12],composite z-score [13],z-score [14],composite z-score [15],composite z-score [16],composite z-score [17],composite z-score [18],composite z-score [19],composite z-score [20]
COC(=O)C1=C(C)N(Cc2ccccc2)C2=C(C(=O)c3ccccc3)[C@H](c3ccccc3)[C@@](O)(C(=O)OC)C(=O)N2[C@@H]1c1ccccc1,0.518 and 0.722,0.504 (inactive) and 0.653 (inactive),-0.413 (inactive) and -0.0902 (inactive),34.6 (active) and 0.863 (inactive),0.886 and 0.23,0.591 (inactive) and 0.311 (inactive),0.0039 and -0.115,0.495 and 0.653,0.858 and 0.808,0.127 and -0.123,0.419 and 0.36,-0.0581 and -0.208,-0.178 and -0.433,-1.7 (inactive) and 0.839 (inactive),0.654 and 0.495,0.739 and 0.519,0.392 and 0.353,0.626 and 0.53,0.638 and 0.349,-0.0471 and -0.0052
C=CCN(C(=O)C(c1cccs1)N(C(=O)/C=C\C(=O)O)c1c(Cl)cccc1CO)c1ccc(OC)cc1 (stereo not given),-0.517 and -1.02,-0.521 (inactive) and 0.247 (inactive),-1.88 (inactive) and -0.83 (inactive),-1.51 (inactive) and -0.982 (inactive),3.16 and 0.422,1.67 (inactive) and -0.311 (inactive),0.018 and 0.522,-3.84 and -2.48,-1.02 and -1.39,-0.238 and -0.121,1.67 and 0.504,0.218 and 1.01,1.24 and 1.27,-1.13 (inactive) and -0.482 (inactive),-1.5 and -1.19,-0.625 and -0.907,-2.29 and -1.02,-2.23 and -1.78,-4.06 and -2.06,-0.828 and -0.09
COC(=O)[C@@]1(Cc2ccc(F)cc2)[C@H]2c3cc(C(=O)N4CCCC4)n(Cc4c(CO)[nH]cc(C)c4=O)c3C[C@H]2CN1C(=O)c1ccccc1,0.519 and 0.355,0.786 (inactive) and 1.14 (inactive),1.36 (inactive) and 1.39 (inactive),0.925 (inactive) and 1.59 (inactive),3.29 and 3.28,-0.633 (inactive) and -0.87 (inactive),1.33 and 0.155,0.0162 and -0.629,0.335 and 0.422,0.985 and 0.0594,1.47 and 1.53,2.17 and -0.115,1.29 and 0.955,-1.48 (inactive) and -0.107 (inactive),0.822 and 0.461,-0.252 and 0.368,0.704 and -0.2,0.0376 and -0.36,-0.198 and -0.57,1.02 and 1.31
CO[C@@H]1COC(=O)CC=C[C@H](C)[C@@H](NS(=O)(=O)c2ccc(C)cc2)COC(=O)CC=C[C@@H]1C,1.16 and 1.54,0.403 (inactive) and -0.552 (inactive),-0.733 (inactive) and -0.194 (inactive),0.62 (inactive) and -1.52 (inactive),0.633 and -0.853,0.56 (inactive) and 0.132 (inactive),-0.0785 and -0.186,1.27 and 1.31,0.634 and 0.525,-0.115 and 0.0097,0.462 and 1.72,-0.378 and -0.3,-0.823 and -0.867,-0.338 (inactive) and -0.57 (inactive),0.819 and 0.365,0.875 and 0.415,0.858 and 0.943,1.32 and 1.4,0.597 and 1.3,-0.113 and 1.32
